tim23-1 inh: inhibits growth of tim23-1 mutant yeast | inhibition, % at 20 µM | S. cerevisiae tim23-1 growth, BacTiter-Glo luminescence, 24 h | AID 463212 | hit rate 1.3% among 330,000;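 active = growth inhibition of the mutant yeast at or above 50%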;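 note: temperature-sensitive mutant grown at 25 °C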
NALP1 inh: inhibitors of NALP1 inflammasome in yeast. S. cerevisiae NALP1/ASC/caspase-1 growth, X-gal OD620, 72 h. inhibition, % at 10 µM. hit rate 0.61% among 280,000. AID 2071; in the data active = inhibition mostly above about 24%, no sharp cut-off; inactive = mostly below about 32%
NALP3 yeast inh: blocks the NALP3 inflammasome reconstituted in yeast | Yeast reconstituted NLRP3/ASC/caspase-1, beta-gal luminescence, 24 h | hit rate 0.39% among 330,000 | inhibition, % at 10 µM;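 active = inhibition of 50% or more; inactive = inhibition below 50%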
TIM10 inh: growth inhibitors of TIM10 yeast strain | S. cerevisiae TIM10 strain growth, BacTiter-Glo luminescence, 24 h | inhibition, % at 10 µM | hit rate 1.4% among 330,000;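 active = inhibition of 40% or more at the single tested concentration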;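 note: wild-type TIM10 isogenic control strain grown at permissive 25 °C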
PfHsp90 set2: inhibits growth of yeast expressing Plasmodium falciparum Hsp90 | S. cerevisiae expressing PfHsp90, BacTiter-Glo ATP, 48 h; yeast lacking PDR1 and PDR3 efflux regulators | inhibition, % at 9.4 µM | hit rate 0.32% among 310,000;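 active = every replicate shows inhibition above about 80%, whatever the replicate mean, limit read from the data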
tim10-1 inh: inhibits growth of tim10-1 mutant yeast. S. cerevisiae tim10-1 ts strain growth, BacTiter-Glo, 24 h. inhibition, % at 20 µM. hit rate 2.2% among 330,000;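 active = inhibition of at least 40%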;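 note: mutant grown at 25 °C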
tim10-1 confirm: confirmation of tim10-1 mutant yeast growth inhibitors; shares compounds with tim10-1 inh; S. cerevisiae tim10-1 ts strain growth, BacTiter-Glo, 24 h; inhibition, % at 20 µM; hit rate 56% among 7,400;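 active = inhibition of yeast growth at or above a set limit in either of two repeat tests at 20 µM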;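 note: tim10-1 mutant grown at permissive 25 °C to find synthetic lethal compounds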
tim10 confirm: confirmation of TIM10 yeast growth inhibitors. shares compounds with TIM10 inh. hit rate 63% among 4,600. AID 463215. S. cerevisiae tim10 strain growth, BacTiter-Glo luminescence, 24 h. inhibition, % at 10 µM;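 active = inhibition of yeast growth at or above a set limit in either of two replicates at 10 µM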; note: this counterscreen used the strain with wild-type TIM10
Numbers stand for hits; 0 = inactive; - = not tested or not shown. Rows were chosen to be rich in hits. Some 4.2% of all compounds tested hit in one or more screens of this group.

SMILES	tim23-1 inh	NALP1 inh	NALP3 yeast inh	TIM10 inh	PfHsp90 set2	tim10-1 inh	tim10-1 confirm	tim10 confirm
CCOC(=O)Cc1cnc(NC(=O)CSc2nc(C)c(CC)c(=O)[nH]2)s1	0	0	0	0	0	0	-	-
CC(C)S(=O)(=O)c1csc(NC(=O)Nc2cc(Cl)ccc2Cl)c1Cl	0	0	0	46.7	0	42.1	0	41.2
O=C(c1cc2cc(F)ccc2[nH]1)N1CCN(c2cccc(Cl)c2)CC1	0	0	0	0	0	0	-	-
O=[N+]([O-])c1nn(-c2ccc3c(c2)OCCO3)n(O)c1=NC1CCCCC1	0	0	0	49	-	56	46	43
CC(=O)c1sc(NC(=O)CSCc2c(C)noc2C)nc1-c1ccccc1	0	-	0	0	0	0	-	-
C=C1C(=O)c2sccc2C(c2ccc(OC)c(OC)c2)C1COC(C)=O (centres undefined)	-	-	-	-	0	-	-	-
COc1cc2nc(Nc3ccc(C)c(Cl)c3)nc(N)c2cc1OC	0	0	0	0	0	0	-	-
CC(C)(C)OC(=O)N1CCC(C(=O)Nc2ccc(C(=O)N3CCCCC3)cc2)CC1	-	-	-	-	0	-	-	-
Cc1nc(NC(=O)c2ccccc2)sc1-c1csc(NCc2ccccc2)n1	0	0	0	0	0	0	-	-
CSc1cccc(NC(=O)CCNS(=O)(=O)c2ccc3[nH]c(=O)oc3c2)c1	0	0	0	0	0	0	-	-
CN(C)CCCN(C(=O)c1cc(Cl)sc1Cl)c1nc2cc3c(cc2s1)OCO3	0	0	0	46	0	63	55	34
COc1ccccc1N1CCN(Cc2ccc(O)c3ncccc23)CC1	0	0	0	50	0	42	0	35
O=C(NC1CCCC1)C(c1ccc(Cl)cc1)N(Cc1ccc(F)cc1)C(=O)CCl (centres undefined)	0	0	0	46.6	0	48.9	40.2	0
COc1ccc(/C=C/C(=O)c2cc(F)ccc2OC(=O)c2ccccc2)cc1OC	0	-	0	47.9	0	51.6	48.3	0
COc1cccc(/C=N/NC(=O)c2c(C)nc3ccc(Br)cn23)c1O	0	0	0	45	0	41	0	61
Cc1c(C(=O)N2CCc3ccccc3C2)oc2ccc(S(=O)(=O)N3CC(C)CC(C)C3)cc12 (centres undefined)	0	0	0	0	0	0	-	-
Cn1c(SCc2c(Cl)cccc2Cl)nnc1-c1cccs1	0	0	0	48	0	48	35	34
CCOc1ccc2oc(C(=O)N(CC)CC(=O)Nc3c(F)cccc3F)c(C)c2c1	0	-	0	0	0	0	-	-
CCOc1ccc(NC(=O)CCN2C(=O)c3ccccc3C2=O)cc1	0	0	0	0	0	0	-	-
COc1cc(C(=O)N/C(=C/c2ccc(F)cc2)C(=O)NC(C(=O)O)c2ccccc2)cc(OC)c1OC (centres undefined)	0	0	0	0	0	0	-	-
CCOC(=O)c1ccc(N2N=C(C)/C(=C/C=C/c3ccco3)C2=O)cc1	0	0	0	0	0	0	-	-
CCn1ccnc1CN(C)Cc1nc(Cc2cccc(C(F)(F)F)c2)no1	0	0	0	0	0	0	-	-
S=C(NNc1cccc(Cl)c1)NC1CCCCC1	0	0	0	61	0	49	41	55
COc1ccc(Cn2c(SCc3ccc(C)cc3)nc3cc(OC)c(OC)cc3c2=N)cc1Cl	0	-	0	62	0	90	87	0
Cc1ccc(-c2cc(C(=O)N3CCN(c4ncccn4)CC3)c3ccccc3n2)cc1	0	0	0	44.5	0	45.4	0	0
SMILES	tim23-1 inh	NALP1 inh	NALP3 yeast inh	TIM10 inh	PfHsp90 set2	tim10-1 inh	tim10-1 confirm	tim10 confirm
Cc1ccc(S(=O)(=O)N(C)c2ccccc2C(=O)N2CCOCC2)cc1	0	0	0	0	0	0	-	-
CCCn1c(/C=C/c2ccccc2)nc2ccccc21	0	0	0	42	0	42	0	0
CCN(CC)c1ccc(/C=N/NC(=S)NCc2ccc(OC)cc2)cc1	0	0	0	44.5	0	44.9	0	42.3
Cc1ccc(NC(=O)Cn2sc3nc(C)cc(C)c3c2=O)c(Cl)c1	0	0	0	81	0	86	92	96
CCc1cccc(CC)c1NC(=S)NCCc1c(C)[nH]c2ccc(C)cc12	0	0	0	46	0	45	42	46
O=S(=O)(c1ccccc1)N1CCC(O)(CSc2ccc(Cl)cc2)CC1	0	0	0	43	0	44	37	0
Cc1cc(C)c2c(=O)n(CC(=O)Nc3ccc(Cl)cc3)sc2n1	0	-	0	86	0	91	93	96
O=C(Nc1ccc(Br)cc1)c1cccn1-c1ncc(C(F)(F)F)cc1Cl	0	0	0	52	-	47	43	43
CN=C(Nc1ccc(Br)cc1)SC1CC(=O)N(c2ccc(OC)cc2)C1=O (centres undefined)	0	0	0	44.5	0	41.0	0	0
Cc1c(NC(=O)c2cc(S(=O)(=O)N3CCCCC3)ccc2Cl)c(=O)n(-c2ccccc2)n1C	0	-	0	0	0	0	-	-
C=C1CCC[C@]2(C)C[C@H]3OC(=O)C(CNC(C)(CO)CO)[C@H]3CC12 (some centres undefined)	0	0	0	43	0	51	52	50
CC(C)c1ccccc1NC(=S)NN(Cc1ccccc1)c1ccccc1	0	0	0	52	0	46	32	29
COc1ccc2nc3oc(C(=O)N4CCN(c5cccc(Cl)c5)CC4)cc3cc2c1	0	0	0	63.3	0	60.5	0	0
Cc1c(OC(=O)CNC(=O)OC(C)(C)C)ccc2c3c(c(=O)oc12)CCC3	0	0	0	45	0	49	39	47
CC(C)(C)c1ccc(-c2n[nH]c(=S)n2C2CCCC2)cc1	0	0	0	44	0	41	30	45
O=C(NC1=NCCS1)c1sc2cc(Cl)cc(Cl)c2c1Cl	0	0	0	45.0	0	49.9	0	0
O=C(NCc1ccccc1)c1cccc(COc2cccc(Cl)c2)c1	0	0	0	43	0	45	40	34
COc1ccc(NC(=O)N2CCc3ccccc3C2)c(OC)c1	0	0	0	0	0	0	-	-
COc1cccc2oc(-c3ccco3)cc(=O)c12	0	0	0	47	0	45	0	40
Cc1ccc(/C=C/C(=O)c2c(C)nc3ccccn23)cc1	0	0	0	0	0	0	-	-
Cc1cc2occ(CC(=O)N(C)CC(=O)Nc3ccccc3C(F)(F)F)c2cc1C	0	-	0	0	0	0	-	-
COCCN=C1Sc2nc3cc4c(cc3cc2CN1CC1CCCO1)OCO4 (centres undefined)	0	0	0	0	0	0	-	-
CCCCNC(=S)N1CCn2cccc2C1c1ccccc1 (centres undefined)	0	0	0	0	-	0	-	-
C/C(=N\NC(=S)NC(C)C)c1ccc2c(c1)OCCO2	0	0	0	41	0	43	0	0

High-throughput results from PubChem.
